Structures are written as SMILES. Records with an inconclusive call do not appear. A call without a number means that no potency is given here. Calls of active or inactive are those of the source. Unless noted, calls come from the whole dose curve.

Sequence of Peroxisome proliferator-activated receptor delta (Homo sapiens) (Q03181 whole entry, looked up): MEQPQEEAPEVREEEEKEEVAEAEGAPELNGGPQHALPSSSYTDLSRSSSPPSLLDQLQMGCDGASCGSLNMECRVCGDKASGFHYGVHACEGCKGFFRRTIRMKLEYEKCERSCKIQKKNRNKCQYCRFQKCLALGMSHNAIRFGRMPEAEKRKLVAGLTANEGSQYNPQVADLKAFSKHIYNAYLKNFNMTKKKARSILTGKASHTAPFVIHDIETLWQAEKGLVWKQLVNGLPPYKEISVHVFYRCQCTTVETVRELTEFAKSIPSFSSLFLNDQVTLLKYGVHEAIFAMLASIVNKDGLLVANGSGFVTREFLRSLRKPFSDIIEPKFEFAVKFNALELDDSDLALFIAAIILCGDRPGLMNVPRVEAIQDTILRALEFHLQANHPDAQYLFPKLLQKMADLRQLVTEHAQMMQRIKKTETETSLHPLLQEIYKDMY
Sequence of Glucocorticoid receptor (Homo sapiens) (P04150 whole entry, looked up): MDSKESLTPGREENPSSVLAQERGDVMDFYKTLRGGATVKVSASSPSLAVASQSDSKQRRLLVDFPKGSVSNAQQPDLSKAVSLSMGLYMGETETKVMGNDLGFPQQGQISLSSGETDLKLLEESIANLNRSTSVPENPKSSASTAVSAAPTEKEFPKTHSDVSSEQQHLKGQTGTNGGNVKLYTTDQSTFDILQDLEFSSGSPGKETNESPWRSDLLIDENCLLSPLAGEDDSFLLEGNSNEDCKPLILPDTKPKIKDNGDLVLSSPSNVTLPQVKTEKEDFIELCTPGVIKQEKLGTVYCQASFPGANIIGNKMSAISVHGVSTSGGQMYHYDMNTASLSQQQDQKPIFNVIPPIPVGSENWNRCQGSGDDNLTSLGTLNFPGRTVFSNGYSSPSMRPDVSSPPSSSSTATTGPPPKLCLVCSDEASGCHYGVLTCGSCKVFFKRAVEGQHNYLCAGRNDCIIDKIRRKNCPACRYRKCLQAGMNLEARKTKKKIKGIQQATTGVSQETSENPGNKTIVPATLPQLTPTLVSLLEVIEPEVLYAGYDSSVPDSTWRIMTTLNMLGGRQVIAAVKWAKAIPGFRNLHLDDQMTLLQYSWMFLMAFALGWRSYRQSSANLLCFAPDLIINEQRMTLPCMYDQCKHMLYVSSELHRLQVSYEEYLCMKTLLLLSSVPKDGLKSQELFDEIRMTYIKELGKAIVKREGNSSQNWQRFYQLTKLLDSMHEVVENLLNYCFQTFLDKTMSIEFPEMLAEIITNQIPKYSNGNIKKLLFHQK

The first assay deals with Glucocorticoid receptor (Homo sapiens) (UniProt P04150). Description: qHTS assay for small molecule antagonists of glucocorticoid receptor signaling (AID 588533; active = well fitted inhibition curve with a large enough effect in the signal ratio, with a control signal flat, not every such curve was filed as active; the % refers to the signal ratio;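 note: cells stimulated with 2 nM dexamethasone as agonist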). Conditions: HeLa MMTV-bla, GRE beta-lactamase ratio, antagonist mode, 18 h; series mostly up to 76.8 µM. The essentials:
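Antagonist-mode qHTS: compound titrations added to GRE-bla HeLa cells, then dexamethasone 2 nM final; 18 h, 37 C. CCF4 FRET fluorescence normalized to dexamethasone and DMSO; IC50 from Hill fit.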
Background: Quantitative high-throughput screening tests each substance at several concentrations.
Consider `CNC(=O)Oc1cccc2c1OC(C)(C)O2`, for which the Potency entry is “inactive”.
With `CCCCSP(=O)(SCCCC)SCCCC`, the Potency entry was “inactive”.
For the compound `CCS(=O)CCSP(=O)(OC)OC` (stereo not given), the Potency result is “inactive”.
Regarding `COP(N)(=O)SC` (stereo not given), the Potency entry is “inactive”.
Turning to `CC(C)N1C(=O)c2ccccc2NS1(=O)=O`, the Potency result is “inactive”.
Take `O=C(O)COc1cc(Cl)c(Cl)cc1Cl`: the Potency entry was “inactive”.
Regarding `N#Cc1c(Cl)cccc1Cl`, the Potency entry is “inactive”.
As for `COc1nc(NC(C)C)nc(NC(C)C)n1`, the Potency entry is “inactive”.
Take `CNC(=O)Oc1ccccc1OC(C)C`: the Potency entry is “inactive”.

For the next assay, the target named is Peroxisome proliferator-activated receptor delta (Homo sapiens) (UniProt Q03181). Description: qHTS assay for small molecule agonists of peroxisome proliferator-activated receptor delta signaling (AID 588534). As to conditions: HEK293T PPARdelta-UAS-bla, beta-lactamase ratio, 18 h; series mostly up to 76.7 µM. The essentials:
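Fluorescence from CCF4 substrate cleavage by beta-lactamase reporter, read 2 hrs at RT, measured agonist activity. Compounds were tested with 18 hrs exposure at 37 C. Concentration-response data fitted to Hill equation.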
For `CC(C)OC(=O)Nc1cccc(Cl)c1`, the result was inactive.
Consider `CNC(=O)Oc1cccc2c1OC(C)(C)O2`, for which the outcome was inactive.
With `CCCCSP(=O)(SCCCC)SCCCC`, the outcome was inactive.
On to `CCS(=O)CCSP(=O)(OC)OC` (stereo not given), for which the result was inactive.
As to `COP(N)(=O)SC` (stereo not given), the result was inactive.
As to `CC(C)(C)C(=O)C(Oc1ccc(Cl)cc1)n1cncn1` (stereo not given), the outcome was inactive.
In the case of `CC(C)N1C(=O)c2ccccc2NS1(=O)=O`, the outcome was inactive.
Same read-out and setting: as for `CNC(=O)CSP(=S)(OC)OC`, the entry is “inactive”; as for `N#Cc1c(Cl)cccc1Cl`, “inactive”.
`COc1nc(NC(C)C)nc(NC(C)C)n1`: the outcome was inactive.
On to `CNC(=O)Oc1ccccc1OC(C)C`, for which the outcome was inactive.

These data come from PubChem BioAssay (NCATS).
